CHRM4 antagonist: blocks acetylcholine activation of human M4 receptor | inhibition, % at 3 µM | P08173 | 360,000 tested, 0.73% active | AID 624125 | CHO-hM4 cells, ACh EC80, Fluo-8 calcium fluorescence;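 active means inhibition above its plate's cutoff, the mean inhibition of sample wells plus 3 SD, cut at about 27% in these data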;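 further: 0% = acetylcholine EC80 with DMSO and 100% = DMSO without agonist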
M1 PAM parental: nonselective activator or artifact in parental CHO-K1 calcium assay; ATP EC20, Fluo-8 calcium fluorescence; 0% at ATP EC20, 100% at ATP max; activation, % at 3 µM; 360,000 tested, 0.02% active; AID 602247;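 active means activation above the run cutoff, the mean activation of all test compounds plus 3 SD, cut at about 40% in these data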;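 further: peak over basal fluorescence ratio in a 140 s read after ATP addition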
M4 PAM: positive allosteric modulators of human muscarinic M4 receptor | P08173 | CHO-K1 hM4/Gqi5, Fluo-8 calcium fluorescence, ACh EC20; 0% = ACh EC20, 100% = maximal ACh | activation, % at 3 µM | 360,000 tested, 0.4% active;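 active means activation above its plate's cutoff, the mean activation of sample wells plus 3 SD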
CHO-K1 Ca antag: M1 antagonist counterscreen hit in parental CHO-K1 cells; 360,000 tested, 0.6% active; AID 602250; inhibition, % at 3 µM; ATP-induced calcium, Fluo-8 fluorescence;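 active means inhibition above a per-plate cutoff, the plate's mean sample inhibition plus 3 SD, cut at about 24% in these data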;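 further: 0% = DMSO plus EC80 ATP and 100% = DMSO alone without ATP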
CHO-K1 Ca ag: counter-screen for M1 agonists: effect in parental CHO-K1 cells | Fluo-8 calcium fluorescence; scaled to maximal ATP response, vehicle zero | activation, % at 3 µM | 360,000 tested, 0.48% active; in the data active means activation above about 15%;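 further: untransfected CHO-K1 host cells lacking M1 receptor as counterscreen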
M4 ag: agonists of human muscarinic M4 receptor (CHRM4); P08173; activation, % at 3 µM; AID 624127; CHO-K1 hM4/Gqi5, Fluo-8 calcium fluorescence; vehicle 0%, full acetylcholine response 100%; 360,000 tested, 0.14% active;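 active means activation above the run mean over all test wells plus 3 SD, cut at about 32% in these data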;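 further: peak over basal fluorescence ratio per well then scaled between controls; 0% = DMSO wells and 100% = acetylcholine at EC100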
An asterisk follows results filed as active. Most compounds without a hit are left out; they make up all but 2% or so of the library.

SMILES	CHRM4 antagonist	M1 PAM parental	M4 PAM	CHO-K1 Ca antag	CHO-K1 Ca ag	M4 ag
O=C(c1cccc2c1-c1ccccc1/C2=N/O)N1CCCCC1	3	-7	2	25*	0	0
CCCC(=O)NC(=S)Nc1ccc(S(=O)(=O)Nc2ccc(OCC)cc2)cc1	-3	34	7	6	27*	17
CC(=O)N1CCOc2ccc(S(=O)(=O)N3CCCC(C)C3)cc21 (centres undefined)	-1	-13	-8	-4	0	3
COc1cc(/C=C2\SC(=S)N(NC(=O)c3ccc(O)cc3)C2=O)ccc1O	27*	-21	-23	13	23*	94*
CN(Cc1ccccc1)C(=O)CN1CCN(C(c2ccccc2)c2ccccc2)CC1	50*	12	-27	-6	1	0
CCC(=O)Nc1nc(-c2ccc3c(c2)OCCO3)cs1	-5	1	3	4	1	4
Cc1ccc(O)c(C(=O)c2cnc(/N=C(\N)N(C)C)nc2)c1	38*	29	-21	-23	1	2
Cc1ccccc1C(=O)Nc1ccccc1C(=O)N/N=C\c1ccco1	-17	8	31*	-2	2	2
O=c1c2[nH]c3ccccc3c2ncn1CCC1=CCCCC1	7	6	3	-8	0	1
Cc1cc(C)n(C(=O)CCCCCCCCC(=O)n2nc(C)cc2C)n1	2	7	1	1	0	0
CCN1C(=O)c2cccc3c(N)ccc(c23)C1=O	44*	-15	-24	19	72*	317*
CCc1cccc(NC(=O)CC2Oc3ccccc3NC2=O)c1 (centres undefined)	-2	-7	-1	-13	1	3
CC1=C(C(=O)N2CCOCC2)C(c2ccc(C)cc2)NC(=S)N1 (centres undefined)	4	11	8	1	1	2
CCOc1ccc(NS(=O)(=O)c2ccc(C(=O)NCC(c3cccs3)N3CCOCC3)cc2)cc1 (centres undefined)	8	0	-8	-1	25*	39*
COc1ccc(-c2[nH]ncc2CN2CCC(N3CCSCC3)CC2)cc1F	-2	10	1	2	0	1
COC(=O)c1[nH]nc(-c2ccccc2)c1-c1ccccc1	-2	6	3	-4	3	4
COc1ccc(S(=O)(=O)c2nnn(-c3cccc(Cl)c3)c2N)cc1	0	-16	-4	25*	2	9
CC(C)CC1=NN2C(=N)/C(=C\c3coc4ccccc4c3=O)C(=O)N=C2S1	9	-14	-23	45*	100*	63*
Cc1ccc(C(OCC(O)CNC(C)c2ccccc2)c2ccccc2)cc1 (centres undefined)	2	-8	-4	-6	3	6
Cc1ccc(NC(=O)c2cc(S(=O)(=O)N3CCCCC3)ccc2N2CCOCC2)c(C)c1	2	3	5	-14	0	0
CC(=O)N1CCc2cc(Br)cc(S(=O)(=O)N3CCN(C(=O)c4ccco4)CC3)c21	11	-7	-9	24*	1	2
CS(=O)(=O)Nc1ccc(C2=NN(C(=O)c3ccco3)C(c3ccc(F)cc3)C2)cc1 (centres undefined)	5	5	0	2	1	1
CN(Cc1cn[nH]c1-c1ccc(-c2ccccc2)cc1)CC1CCOCC1	-19	21	-6	-2	17*	8
Cc1cc(C)cc(N2C(=O)C3CCCN3C2=S)c1 (centres undefined)	-1	15	-1	-7	17*	0
CCOc1cc(C(=O)OCc2cc(=O)n3c(C)csc3n2)ccc1OC	-10	6	9	-4	0	1
CC1(C)NC(=O)N(CC(=O)OCC(=O)N2CCN(S(=O)(=O)c3ccccc3)CC2)C1=O	-6	11	10	-11	1	1
CCOc1cc(/C=C2\CN(C)C/C(=C\c3ccc(O)c(OCC)c3)C2=O)ccc1O	-8	15	-2	-5	4	11

Compound activity (PubChem)
